# Assay results reported in PubChem BioAssay (NCATS).
# Values joined by “and” are separate entries in the source; they are usually repeats but may differ in a detail not shown here. Identical values can stand only once. Results filed as inconclusive are left out. Entries that show only a call come without a potency. Where a structure was tested more than once in an assay, its records may differ in their call. Active and inactive are the calls of the source. Unless noted, the call rests on the fitted dose curve; in most records, active means well fitted curve in the direction sought with a large enough effect; inconclusive means small, poorly fitted or top-dose-only effect, or another doubt; inactive means no such curve, though single readings can be large; an effect the other way counts as inactive or inconclusive.
# What was measured:
# [1] = Primary qHTS for inhibitors of nuclear receptor binding SET domain protein 2 (NSD2) in an isogenic RCH-ACV NSD2 p.E1099K mutant (9B) (AID 1645876); further: nearly all actives have a fitted effect of over 70% in size; further: potency means the concentration at half of the fitted maximal effect
# [2] = Primary qHTS for inhibitors of nuclear receptor binding SET domain protein 2 (NSD2) in an RCH-ACV wild type WT cells (2C) (AID 1645877); further: nearly all actives have a fitted effect of over 70% in size; further: potency means the concentration at half of the fitted maximal effect
# [3] = biological target: Catechol O-methyltransferase (Homo sapiens) (UniProt P21964); test: Confirmatory Screen for Target Class Profiling of Small Molecule Inhibitors of Methyltransferases (AID 1745852; calls by dose curve); details: MTase-Glo luminescence, SAH detection, recombinant enzyme, stronger effect = lower value; measured here: COMT max response unless noted
# Chain of Catechol O-methyltransferase (Homo sapiens) (P21964 whole entry, looked up): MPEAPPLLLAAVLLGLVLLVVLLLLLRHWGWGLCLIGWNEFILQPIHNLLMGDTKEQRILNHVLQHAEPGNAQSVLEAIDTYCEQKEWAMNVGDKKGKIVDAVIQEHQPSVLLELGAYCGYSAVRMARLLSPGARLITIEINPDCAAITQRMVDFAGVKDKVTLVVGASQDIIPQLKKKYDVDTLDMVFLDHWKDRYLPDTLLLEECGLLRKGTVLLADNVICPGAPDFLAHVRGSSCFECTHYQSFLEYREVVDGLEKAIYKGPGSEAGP
# [4] = biological target: Guanidinoacetate N-methyltransferase (Homo sapiens) (UniProt Q14353); test: as above; details: MTase-Glo luminescence, SAH detection, recombinant enzyme; activity change, negative = inhibition: at 57.3 µM (top of the series)
# [5] = biological target: Nicotinamide N-methyltransferase (Homo sapiens) (UniProt P40261); test: as above; details: MTase-Glo luminescence, SAH detection, recombinant enzyme, stronger effect = lower value; measured here: NNMT max response unless noted
# Chain of Nicotinamide N-methyltransferase (Homo sapiens) (P40261 whole entry, looked up): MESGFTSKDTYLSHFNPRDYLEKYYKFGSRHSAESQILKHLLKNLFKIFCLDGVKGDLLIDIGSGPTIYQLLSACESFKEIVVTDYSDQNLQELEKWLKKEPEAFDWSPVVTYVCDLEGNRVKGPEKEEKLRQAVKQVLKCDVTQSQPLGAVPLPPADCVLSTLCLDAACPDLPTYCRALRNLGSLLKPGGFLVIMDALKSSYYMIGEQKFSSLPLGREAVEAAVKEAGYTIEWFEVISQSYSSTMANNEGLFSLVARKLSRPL
# [6] = biological target: Phenylethanolamine N-methyltransferase (Homo sapiens) (UniProt P11086); test: as above; details: MTase-Glo luminescence, SAH detection, recombinant enzyme, stronger effect = lower value; measured here: PNMT max response unless noted
# Chain of Phenylethanolamine N-methyltransferase (Homo sapiens) (P11086 whole entry, looked up): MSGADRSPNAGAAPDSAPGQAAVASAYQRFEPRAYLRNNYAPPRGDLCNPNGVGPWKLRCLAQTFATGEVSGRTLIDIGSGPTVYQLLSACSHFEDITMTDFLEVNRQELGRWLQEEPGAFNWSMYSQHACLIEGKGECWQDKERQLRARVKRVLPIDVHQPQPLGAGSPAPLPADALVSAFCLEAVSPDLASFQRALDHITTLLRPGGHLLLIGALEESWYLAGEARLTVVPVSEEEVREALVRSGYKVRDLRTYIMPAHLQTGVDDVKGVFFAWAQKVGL
structure (smiles),measurement,setting,value
Cc1ccc(S(=O)(=O)NC(=O)NN2CC3CCCC3C2)cc1 (centres undefined),Potency,[1],inactive
same,Potency,[2],inactive
c1ccc2[nH]c(-c3cscn3)nc2c1,Potency,[1],inactive
same,Potency,[2],inactive and 13.2 µM (active)
c1cnc2cc3c(cc2n1)C1CNCC3C1,Potency,[1],inactive
same,Potency,[2],inactive
COc1cc2c(cc1OC)C1CC(=O)C(CC(C)C)CN1CC2 (centres undefined),Potency,[1],inactive
same,Potency,[2],inactive
CN1C(C(=O)Nc2ccccn2)=C(O)c2sccc2S1(=O)=O,Potency,[1],inactive
same,Potency,[2],inactive
CC1(C)NC(=O)N(c2ccc([N+](=O)[O-])c(C(F)(F)F)c2)C1=O,Potency,[1],inactive
same,Potency,[2],inactive
Cc1nc(-c2ccc(OCC(C)C)c(C#N)c2)sc1C(=O)O,Potency,[1],inactive
same,Potency,[2],inactive
N[C@@H](Cc1cc(I)c(Oc2cc(I)c(O)c(I)c2)c(I)c1)C(=O)O,Potency,[1],inactive
same,Potency,[2],inactive
same,activity,[3],-6.89%
same,"activity change, negative = inhibition",[4],-4.64%
same,activity,[5],-9.69%
same,activity,[6],-6.64%
Nc1ccc(S(N)(=O)=O)cc1,Potency,[1],inactive
same,Potency,[2],inactive
CCc1nc(N)nc(N)c1-c1ccc(Cl)cc1,Potency,[1],2.37 µM (active) and 2.95 µM (active)
same,Potency,[2],3.35 µM (active) and 4.17 µM (active)
O=C(O)CCNC(=O)c1ccc(N=Nc2ccc(O)c(C(=O)O)c2)cc1,Potency,[1],inactive
same,Potency,[2],inactive
Cc1ccc(Nc2nccc(N(C)c3ccc4c(C)n(C)nc4c3)n2)cc1S(N)(=O)=O,Potency,[1],5.31 µM (active) and 1.83 µM (active) and 4.17 µM (active)
same,Potency,[2],9.44 µM (active) and 4.68 µM (active)
same,activity,[3],-4.72%
same,"activity change, negative = inhibition",[4],0%
same,activity,[5],-0.226%
same,activity,[6],-2.8%
COC1=C(OC)C(=O)C(CCCCCCCCCCO)=C(C)C1=O,Potency,[1],11.9 µM (active) and 18.6 µM (active)
same,Potency,[2],9.44 µM (active) and 18.6 µM (active)
